# Data: PubChem BioAssay AID624351 (Southern Research Specialized Biocontainment Screening …, 2012)
# Hit rate of the full screen: of about 2,400 compounds, about 1,400 (58%) were called active.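 The calls were made as follows: active = inhibition of 30% or more at any tested dose; inconclusive = primary hits over the limit that were never retested; inactive = the rest.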 The set was probably picked from earlier hits. This is one part of the list.
# Assay: ADP Hunter readout inhibition without MgcRacGAP – biochemical, coupled enzyme counter-screen, artefact control for MgcRacGAP inhibitor project, dose response (AID 624351);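 also: signal is the ADP detection kit reading of free GDP without any GAP enzyme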;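 as to inhibition: 0% = median positive control wells and 100% = median negative control wells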
# Details: fluorescence, no MgcRacGAP; series mostly up to 80 µM
SMILES,IC50,inhibition
COc1cc(-c2ncc3ccccn23)cc(OC)c1OC,inactive,–
CCN1CCN(CC(=O)Nc2nc3ccccc3s2)CC1,inactive,–
O=c1oc(-c2ccc(O)c(O)c2)cc2cccc(O)c12,20.7 µM (active),–
CCOc1ccc(OCCOCCN2CCCC2)cc1,inactive,–
CC1(C)CC(=O)C2=C(C1)OC1=C(C(=O)CC(C)(C)C1)C2c1ccc(O)cc1O,inactive,–
Cc1ccc(S(=O)(=O)N[C@H](C(=O)OCn2nnc3ccccc3c2=O)C(C)C)cc1,inactive,–
COc1ccc(NC2CCCN(C(=O)c3cccc(N4CCNC4=O)c3)C2)cc1 (configuration not stated),81.2 µM (active),–
COc1ccc2c(c1)-c1nc(/N=C/c3ccccc3O)sc1CC2,32.7 µM (active),–
O=C(Nc1ccc(C2=NCCN2)cc1)c1ccc(C(=O)Nc2ccc(C3=NCCN3)cc2)c([N+](=O)[O-])c1,inactive,–
COc1ccc(NC(=O)/C(Cl)=C(/Cl)S(=O)Cc2ccc(Cl)cc2)cn1 (configuration not stated),inactive,–
COc1cccc(CN2CCN(Cc3cc(OC)c(OC)cc3[N+](=O)[O-])CC2)c1,inactive,–
COc1ccc(-n2nc3c(c2NC(=O)CCCCl)CSC3)cc1,inactive,–
CC(C)N(c1ccccc1)c1ccc(NC(=S)NCCN(C)C)cc1,inactive,–
COc1cc(CN2CCN(c3ccccc3F)CC2)cc(OC)c1O,inactive,–
CCOC(=O)C1CCCN(C2=NC(=O)/C(=C/c3ccc(O)c(OCC)c3)S2)C1 (configuration not stated),29.8 µM (active),–
Cc1c(NC(=O)CNCc2ccc3c(c2)OCO3)c(=O)n(-c2ccccc2)n1C,inactive,–
Cc1cc(O)ccc1NC(=O)c1ccccc1,71 µM (active),–
Cc1cccc(/C(N)=N/OC(=O)N2c3ccccc3Sc3ccccc32)c1,inactive,–
O=C(CNCc1ccco1)Nc1cccc(S(=O)(=O)N2CCCCC2)c1,inactive,–
COc1ccc(NCc2cc(=O)[nH]c3ccccc23)cc1,51.4 µM (active),–
COc1ccccc1CNCC(=O)Nc1ccccc1-n1cccc1,inactive,–
COc1cc(/C(C)=N/NC(=O)Cc2c(C)[nH][nH]c2=O)ccc1O,70.3 µM (active),–
O=C1CC(c2ccccc2)CC(O)=C1C=Nc1ccc(O)cc1 (configuration not stated),28.9 µM (active),–

SMILES,IC50,inhibition
O=C(/C(=C/c1cccnc1)n1ccnc1)c1ccc(Cl)cc1Cl,inactive,–
CC(=O)Nc1ccc2sn(-c3ccccc3)c(=O)c2c1,inactive,–
N#CC(C#N)=C1C=CC=CN1/C(=C\c1ccco1)C(=O)c1ccc(Cl)cc1,inactive,–
Cc1ccc(COC(=O)Cc2coc3cc(O)ccc23)cc1,28.9 µM (active),–
CCc1nnc(N/N=C/c2c(C)[nH]c3ccccc23)n1N,45.9 µM (active),–
O=c1[nH]c2ccccc2n2c(=S)[nH]nc12,78.8 µM (active),–
Cc1c(N=C2C=C(Br)C(=O)C(Br)=C2)c(=O)n(-c2ccccc2)n1C,24.2 µM (active),–
Cc1cc(C)c(OCCCCN2CCC(C)CC2)c(Br)c1,inactive,–
CCC(c1nnnn1Cc1ccccc1)N1CCN(c2ccc(OC)cc2)CC1 (configuration not stated),inactive,–
c1ccc2c(c1)c1c(c3ccccc32)CN2CCCC2C1 (configuration not stated),–,-11.7% [at 10 µM] (inactive)
O=C(N/N=C/c1ccc(N2CCOCC2)s1)c1ccc(O)cc1,25.2 µM (active),–
N#CCCN1CCN(CCC#N)c2ccccc21,20 µM (active),–
O=C(/C=C/c1ccco1)NC(=S)Nc1ccc(C(=O)O)cc1,inactive,–
COc1cccc(OC)c1OCCNC(C)(C)C,inactive,–
CCCc1cc(=S)n2c([nH]c3ccccc32)c1C#N,57.3 µM (active),–
Oc1ccc(-c2csc(Nc3cccnc3)n2)cc1,15.8 µM (active),–
C=C1c2cccc(O)c2C(O)=C2C(=O)[C@]3(O)C(O)=C(C(N)=O)C(=O)[C@@H](N(C)C)[C@@H]3[C@@H](O)[C@H]12,inactive,–
CCCS(=O)(=O)N1CCN(C2CCC(C)CC2)CC1 (configuration not stated),inactive,–
CCN(c1ccccc1)S(=O)(=O)c1ccc(N2CCN(c3ccc(O)cc3)CC2)nc1,53.5 µM (active),–
Cc1[nH]c2ccccc2c1N=Nc1c(C)n(C)n(-c2ccccc2)c1=O,40.2 µM (active),–
CC1Cc2ccccc2N1C(=O)CNCCCN(C)C (configuration not stated),inactive,–
Oc1ccc2c(ccc3[nH]cnc32)c1,42.6 µM (active),–
CC1=CC(C)(C)N(C(=O)CNC2CCCC2)c2cc(C)ccc21,inactive,–

SMILES,IC50,inhibition
COc1cc(/C=N/Nc2nc(C)cc(=O)[nH]2)ccc1O,24.9 µM (active),–
Nc1ccc2ccc(O)cc2c1,31.5 µM (active),–
CCNc1nc(NCC)nc(N/N=C/c2ccc(O)c(O)c2)n1,50.4 µM (active),–
CSc1nc(/C=C2\C=Nc3ccccc32)c(O)n1C,45.4 µM (active),–
CN(C)c1ccc(/C=N\Nc2ccccn2)cc1,33.4 µM (active),–
C=C1CC(C(=O)N/N=C/c2ccc(O)cc2)C1,45.9 µM (active),–
CC(=O)Oc1ccc([N+](=O)[O-])cc1N1C(=O)c2ccccc2C1=O,inactive,–
COc1cc(CC(=O)OCC(=O)Nc2ccc(N(C)C)cc2)cc(OC)c1OC,68 µM (active),–
Oc1cccc(Nc2ccccc2)c1,59.1 µM (active),–
Clc1cc(Cl)c(OCCCCn2cncn2)c(Cl)c1,inactive,–
COc1ccc(/C=N/Nc2ccccn2)cc1O,81.8 µM (active),–
CCOC(=O)c1[nH]c2ccccc2c1NC(=S)Nc1cc(C)ccc1C,39.4 µM (active),–
CC(C)C(=O)Nc1ccc(Nc2ccccc2)cc1,52.3 µM (active),–
O=C(COC(=O)c1c2c(nc3ccccc13)/C(=C/c1ccco1)CC2)NC1CCCC1,inactive,–
Cc1ccc(Nc2ccc(N)cc2S(=O)(=O)O)cc1,40.2 µM (active),–
COC(=O)c1cc(NCc2ccccc2F)ccc1N1CCOCC1,inactive,–
C=CCOc1ccc(C=NNc2ccc(S(=O)(=O)Nc3ccccc3C(=O)O)cc2[N+](=O)[O-])cc1OC,inactive,–
CCOc1cc(/C=N/NC(=O)CCn2nc(C)cc2C)ccc1O,58.5 µM (active),–
COc1cc(CNCc2cc(OC)c(OC)c(OC)c2)cc(OC)c1,inactive,–
Cc1ccc(S(=O)(=O)c2cc(Nc3ccccc3)ccc2O)cc1,68 µM (active),–
Cc1ccc(N2C(S)=C(C#N)C(=O)NC2c2cccs2)cc1 (configuration not stated),inactive,–
Nc1ccc2nc(CCCCc3nc4ccccc4[nH]3)[nH]c2c1,59.4 µM (active),–
O=C(NC(=S)Nc1cccc2c(O)cccc12)c1ccco1,42.5 µM (active),–

SMILES,IC50,inhibition
CCOC(=O)CSC1=NC(=O)/C(=C\c2ccc(OC(C)=O)cc2)S1,inactive,–
CCN(CC)c1ccc(/C=N/Nc2nc(C)cc(C)n2)c(O)c1,65.2 µM (active),–
COc1ccc(C2NC(=O)C(C#N)=C(S)N2c2ccc(C)cc2)cc1OC (configuration not stated),inactive,–
COCc1cc(C)nc(OCC(=O)N/N=C/c2ccc(O)cc2)c1C#N,79.7 µM (active),–
COc1cc(/C=C/C(=O)OCC(=O)Nc2ccc3c(c2)OCO3)ccc1O,42.1 µM (active),–
CCOc1cc(/C=N/NC(=O)C(=O)N2CCCC2)ccc1O,60.6 µM (active),–
CN(C)c1ccc(O)c2c1CC1CC3[C@@H](N(C)C)C(=O)C(C(N)=O)=C(O)[C@]3(O)C(=O)C1=C2O (some centres not stated),inactive,–
O=c1c(-c2ccccc2)c[nH]n1-c1cccc([N+](=O)[O-])c1,41.6 µM (active),–
COc1cc(/C=N/NC(=O)CCNC(=O)c2ccccc2Cl)ccc1O,32.2 µM (active),–
COc1ccc(C(=O)/C=C(\C)Nc2ccc(NC(C)=O)cc2)cc1,inactive,–
Cc1ccc(O)c(N=Cc2cc(Cc3ccccc3)cc([N+](=O)[O-])c2O)c1,inactive,–
O=C(CSc1cn[nH]n1)Nc1cccc(C(=O)O)c1,inactive,–
COc1ccccc1NS(=O)(=O)c1cc(N)ccc1N1CCCC1,75.2 µM (active),–
Cn1cccc1/C=N/N1CCN(c2ccccc2)CC1,78.7 µM (active),–
O=C1C=C(Nc2ccc(O)cc2)CC(c2ccco2)C1 (configuration not stated),17.8 µM (active),–
O=C(O)C1Nc2c(O)cc(Cl)c([N+](=O)[O-])c2C2C=CCC12 (configuration not stated),inactive,–
O=C(CN1CCN(Cc2ccccc2)CC1)NC(c1ccccc1)c1ccccc1,inactive,–
Cc1c(Cl)cccc1NC(=S)Nc1ccc2[nH]c(=O)[nH]c2c1,inactive,–
O=[N+]([O-])c1ccc(Sc2cccc3cccnc23)c([N+](=O)[O-])c1,inactive,–
C#CCOCCOCCOCCNc1nc(N2CCN(C(=O)CCCCCCCCCCNC(=O)[C@@H](CCSC)n3cc(CCO)nn3)CC2)nc(N2CCN(C(=O)CCCCCCCCCCNC(=O)[C@H](CO)n3cc(CCCCCN)nn3)CC2)n1,inactive,–
CC1CCCCN1CC(=O)Nc1ccc(N2CCCCCC2)cc1 (configuration not stated),inactive,–
COc1cc(/C=C2\SC(N)=NC2=O)cc(Cl)c1O,45.7 µM (active),–
Cc1oc(-c2ccccc2)cc1C(=O)Nc1ccc(N(C)C)cc1,65.5 µM (active),–

SMILES,IC50,inhibition
CC(=O)N1CCN(c2ccc(NCc3ccc4c(c3)OCO4)cc2)CC1,9.9 µM (active),–
Oc1cc(O)cc(-c2cc3ccc(O)cc3o2)c1,25 µM (active),–
O=C1CCCC/C1=C\Nc1ccc(O)cc1,13.3 µM (active),–
CC(=O)OCCNc1cc(N2CCN(C)CC2)c2noc3c2c1C(=O)c1ccccc1-3,–,-4.34% [at 10 µM] (inactive)
CCN1CCN(CCOc2cccc(Oc3ccccc3)c2)CC1,inactive,–
CCOC(=O)N/N=C/c1ccc(N(CC)CC)cc1O,81.2 µM (active),–
Cc1cc(C)c(OCCCCN(C)Cc2ccccc2)c(C)c1,inactive,–
CCOc1cc(/C=C2\N=C3CCCCCN3C2=O)ccc1O,55.8 µM (active),–
COc1ccc(NCc2cccnc2)cc1,54.6 µM (active),–
Oc1ccc(/C=N/n2c(-c3ccco3)csc2=Nc2cccnc2)c(O)c1,34.3 µM (active),–
CCCN(CCC)CCCNC(=S)Nc1ccc2nc(N3CCCC3)cc(C)c2c1,inactive,–
CN(C)c1cc(NC(=O)CN2CCCC2)c2ccccc2n1,inactive,–
COc1ccc(OC(=O)COc2ccc(C)cc2)cc1,inactive,–
COC(=O)C1C(O)=C(C=Nc2ccc(N)cc2)C(=O)CC1(C)C (configuration not stated),57.5 µM (active),–
COc1cc(/C=N/Nc2ccccn2)cc(OC)c1O,28.6 µM (active),–
Nc1cc(C(F)(F)F)ccc1N1CCOCC1,30.2 µM (active),–
CCOC(=O)N/N=C/c1ccc(N2CCOCC2)s1,53 µM (active),–
COc1cc(/C=C2\C(=O)N(C)C(=S)N2C)ccc1O,30.2 µM (active),–
C#CCOCCOCCOCCNc1nc(N2CCN(C(=O)C([C@@H](C)O)n3cc([C@@H](N)CCCCN)nn3)CC2)nc(N2CCN(C(=O)[C@H](CCCCN)n3cc(CN)nn3)CC2)n1 (some centres not stated),inactive,–
COc1ccc(S(=O)(=O)N2CCC(N3CCN(c4ccccc4OC)CC3)CC2)cc1,inactive,–
